Experimental data as given in PubChem BioAssay (NCATS).

Assay: qHTS profiling of the MIPE4 collection as inhibitors of Plasmodium falciparum (DD2) proliferation (AID 743345)
Conditions: P. falciparum Dd2 in erythrocytes, SYBR Green DNA, 72 h; at 28.5 µM (top of the series) unless noted
Outline: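 Parasite DNA was quantified by SYBR Green I fluorescence (ex 485, em 535 nm) after overnight lysis in saponin/Triton buffer at room temperature. Cultures at 0.3% parasitemia and 2.5% hematocrit were first exposed to compound for 72 h at 37 C; signals were normalised to artemisinin (0.29 uM) and vehicle wells.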

Row | SMILES | parasite growth remaining, % of DMSO control (lower = more inhibition)
1 | CC(C)c1nn(-c2c(Cl)cccc2Cl)c2nc(Cc3ccc(OCCO)cc3)[nH]c(=O)c12 | 62%
2 | CC(O)C1C(=O)N2C(C(=O)O)=C(SC3CNC(C(=O)N(C)C)C3)C(C)C12 (stereo not given) | 93.4%
3 | Nc1ccn([C@@H]2O[C@H](CO)[C@H](O)C2(F)F)c(=O)n1 | 10.3%
4 | CC(C)Nc1cc(C(F)(F)F)cc2nc(NC(=O)c3cccnc3)nn12 | 97.3%
5 | C=CC(=O)Nc1cccc(Oc2nc(Nc3ccc(N4CCN(C)CC4)cc3)ncc2Cl)c1 | 16.8%
6 | O=C(CCCCCCNC(=O)c1cnc(N(c2ccccc2)c2ccccc2)nc1)NO | 7.75%
7 | Cc1nc(Nc2n[nH]c3c2CN(C(=O)N[C@H](CN(C)C)c2ccccc2)C3(C)C)c2sccc2n1 | 7.44%
8 | CC(C)(C)NC(=O)[C@H]1CN(Cc2cccnc2)CCN1C[C@@H](O)C[C@@H](Cc1ccccc1)C(=O)N[C@H]1c2ccccc2C[C@H]1O | 42.6%
9 | Cc1cc(Nc2nc(N[C@@H](C)c3ccc(F)cc3)c(C#N)cc2F)n[nH]1 | 7.99%
10 | CN1CCN(Cc2ccc(NC(=O)Nc3ccc(Oc4cc(NC(=O)C5CC5)ncn4)cc3)cc2C(F)(F)F)CC1 | 6.55%
11 | Cn1c(CNc2ccc(C(=N)N)cc2)nc2cc(C(=O)N(CCC(=O)O)c3ccccn3)ccc21 | 91.9% [at 9.64 µM]
12 | O=C(CCCCCCC(=O)Nc1ccc([C@H]2O[C@@H](CSc3nc(-c4ccccc4)c(-c4ccccc4)o3)C[C@@H](c3ccc(CO)cc3)O2)cc1)NO | 6.85%
13 | COc1ccc(F)c(F)c1C(=O)c1cnc(NC2CCN(S(C)(=O)=O)CC2)nc1N | 60.1%
14 | CNC(=O)c1ccc(-c2cnc3ncc(Cc4ccc5ncccc5c4)n3n2)cc1F | 41.8%
15 | COc1ccc(-n2nc(C(N)=O)c3c2C(=O)N(c2ccc(N4CCCCC4=O)cc2)CC3)cc1 | 82.6%
16 | CNC(=O)CN1CCC(Oc2cc3c(Nc4cccc(Cl)c4F)ncnc3cc2OC)CC1 | 41.4%
17 | CC(C)c1cnn2c(NCc3ccccc3)cc(N[C@@H](CO)[C@H](O)CO)nc12 | 61.8%
18 | O=C(Nc1cn[nH]c1-c1nc2ccc(CN3CCOCC3)cc2[nH]1)NC1CC1 | 12.9%

Row | SMILES | parasite growth remaining, % of DMSO control (lower = more inhibition)
19 | O=C(Nc1nc2cccc(-c3ccc(CN4CCS(=O)(=O)CC4)cc3)n2n1)C1CC1 | 97.6%
20 | CN(C)c1nc(Cc2ccc(NC(=O)c3ccc4ccccc4c3)cc2)nc(Cl)c1CC(=O)O | 87.6%
21 | OCc1ccc(-c2ccc(-c3ccc(CO)s3)o2)s1 | 79.5%
22 | COC(=O)C1=C(C)NC(C)=C(C(=O)OCCN2CCN(C(c3ccccc3)c3ccccc3)CC2)C1c1cccc([N+](=O)[O-])c1 (stereo not given) | 45.6%
23 | CNC(=O)c1ccc(N2C(=S)N(c3cnc(C#N)c(C(F)(F)F)c3)C(=O)C23CCC3)cc1F | 79.8%
24 | CCc1cc2c(cc1N1CCC(N3CCOCC3)CC1)C(C)(C)c1[nH]c3cc(C#N)ccc3c1C2=O | 8.84%
25 | CC(C)c1cc(C(=O)N2Cc3ccc(CN4CCN(C)CC4)cc3C2)c(O)cc1O | 7.69%
26 | CC(C)c1cc(-c2n[nH]c(=O)n2-c2ccc3c(ccn3C)c2)c(O)cc1O | 8.22%
27 | Cc1cc(CN2CCN(c3c(Br)cnc4nc(-c5ccc(N6CCN(C)CC6)cc5)[nH]c34)CC2)no1 | 6.44%
28 | Cc1ccc(CN2CCNCC2)cc1NC(=O)CNc1ccc(F)c(F)c1 | 103%
29 | Nc1cccc(-c2cc3c(Oc4cccc(O)c4)ncnc3[nH]2)c1 | 86%
30 | Cc1cc(Nc2cc(CN3CCOCC3)c3nc(C)c(Cc4ccc(Cl)cc4F)n3n2)n[nH]1 | 7.86%
31 | Cc1c(C)n(Cc2ccc(-c3ccccc3C(=O)O)cc2)c2ccc(C(=O)N[C@@H](C)c3ccc([N+](=O)[O-])cc3)cc12 | 30.3%
32 | CC(C)c1noc(N2CCC(COc3ccc(-c4ccc(S(C)(=O)=O)cc4)nc3)CC2)n1 | 23.2%
33 | Nc1ncnc2c1c(-c1cccc(OCc3ccccc3)c1)cn2C1CC(CN2CCCC2)C1 (stereo not given) | 7.32%
34 | O=C(Nc1ncc(-c2cc(C(F)F)nn2-c2c(Cl)cccc2Cl)s1)C1CC1 | 26.5%
35 | O=C(Cc1ccc(-c2ccc(OCCN3CCOCC3)cc2)cn1)NCc1ccccc1 | 20.2%
